In the supplement of paper PMC11732987, “Enantioselective OTUD7B fragment discovery through chemoproteomics screening and high-throughput optimisation” (Communications Chemistry, 2025):

Key:
Assay in all cases: log2 ratio of Biotin-Ahx-Ub-VS probe labelling (fragment/DMSO); higher = less target engagement (more negative = stronger competition), active = hit call of the paper (q ≤ 0.05, log2 ratio ≤ -1)
Conditions in all cases: compound concentration: 200 uM; treatment time: 3 h
ALG13 = biological target: T1, ALG13 (UniProt Q9NP73)
T1 sequence (whole entry): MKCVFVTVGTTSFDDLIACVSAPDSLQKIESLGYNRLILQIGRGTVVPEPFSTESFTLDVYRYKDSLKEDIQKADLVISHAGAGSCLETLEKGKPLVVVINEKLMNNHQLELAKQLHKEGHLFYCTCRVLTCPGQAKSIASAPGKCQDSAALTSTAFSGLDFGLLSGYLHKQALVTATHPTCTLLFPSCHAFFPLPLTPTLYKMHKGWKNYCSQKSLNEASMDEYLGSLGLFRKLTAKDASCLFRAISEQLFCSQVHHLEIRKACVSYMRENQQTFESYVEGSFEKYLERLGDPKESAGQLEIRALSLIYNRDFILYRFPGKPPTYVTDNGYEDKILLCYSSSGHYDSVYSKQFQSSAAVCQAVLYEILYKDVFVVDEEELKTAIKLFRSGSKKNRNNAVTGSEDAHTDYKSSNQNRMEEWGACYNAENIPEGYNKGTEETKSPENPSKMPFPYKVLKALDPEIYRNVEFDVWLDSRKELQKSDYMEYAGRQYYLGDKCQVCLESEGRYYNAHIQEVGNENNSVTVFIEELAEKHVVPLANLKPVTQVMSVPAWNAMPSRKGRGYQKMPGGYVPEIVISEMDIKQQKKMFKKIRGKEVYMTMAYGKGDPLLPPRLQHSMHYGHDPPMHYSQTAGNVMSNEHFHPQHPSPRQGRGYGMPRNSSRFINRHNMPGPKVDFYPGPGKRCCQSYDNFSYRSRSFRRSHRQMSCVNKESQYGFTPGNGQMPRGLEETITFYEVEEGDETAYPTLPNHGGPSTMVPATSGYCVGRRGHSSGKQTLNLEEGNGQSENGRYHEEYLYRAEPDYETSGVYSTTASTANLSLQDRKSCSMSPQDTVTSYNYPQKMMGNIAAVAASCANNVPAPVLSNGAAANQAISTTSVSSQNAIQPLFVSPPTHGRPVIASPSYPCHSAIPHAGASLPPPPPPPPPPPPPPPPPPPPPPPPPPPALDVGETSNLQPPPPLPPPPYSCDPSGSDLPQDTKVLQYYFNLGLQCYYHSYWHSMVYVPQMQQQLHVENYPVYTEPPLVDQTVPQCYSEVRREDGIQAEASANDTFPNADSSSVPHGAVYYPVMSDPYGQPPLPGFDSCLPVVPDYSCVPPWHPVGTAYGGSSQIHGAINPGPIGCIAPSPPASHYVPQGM
How it was run: (§1)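 Fragment (200 µM) or vehicle was incubated for 3 h with triplicate HEK293T lysate samples of 495 µg, which were then treated with Biotin-Ahx-Ub-VS at 0.5 µM final for 1 h. Labelled DUBs were enriched on NeutrAvidin, digested with LysC and trypsin, and analysed by diaPASEF LC-MS/MS. Values are average log2 fragment/vehicle ratios from an unpaired t-test on global-median-normalised Spectronaut label-free quantities, using proteins with ≥2 unique peptides.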

ATXN3 = ATXN3 (UniProt P54252)
Sequence of ATXN3 (P54252 whole entry): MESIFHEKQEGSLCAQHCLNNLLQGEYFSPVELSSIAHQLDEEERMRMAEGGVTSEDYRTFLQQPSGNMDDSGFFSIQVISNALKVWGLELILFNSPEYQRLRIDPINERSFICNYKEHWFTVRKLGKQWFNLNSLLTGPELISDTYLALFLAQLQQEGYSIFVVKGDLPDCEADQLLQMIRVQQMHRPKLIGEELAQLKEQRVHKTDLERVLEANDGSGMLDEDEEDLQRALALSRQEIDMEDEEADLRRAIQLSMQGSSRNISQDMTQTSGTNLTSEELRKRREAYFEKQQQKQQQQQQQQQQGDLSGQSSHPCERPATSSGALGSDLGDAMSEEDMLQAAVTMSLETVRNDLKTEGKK
How it was run: as §1

BAP1 = biological target: T2, BAP1 (UniProt Q92560)
T2 sequence (whole entry): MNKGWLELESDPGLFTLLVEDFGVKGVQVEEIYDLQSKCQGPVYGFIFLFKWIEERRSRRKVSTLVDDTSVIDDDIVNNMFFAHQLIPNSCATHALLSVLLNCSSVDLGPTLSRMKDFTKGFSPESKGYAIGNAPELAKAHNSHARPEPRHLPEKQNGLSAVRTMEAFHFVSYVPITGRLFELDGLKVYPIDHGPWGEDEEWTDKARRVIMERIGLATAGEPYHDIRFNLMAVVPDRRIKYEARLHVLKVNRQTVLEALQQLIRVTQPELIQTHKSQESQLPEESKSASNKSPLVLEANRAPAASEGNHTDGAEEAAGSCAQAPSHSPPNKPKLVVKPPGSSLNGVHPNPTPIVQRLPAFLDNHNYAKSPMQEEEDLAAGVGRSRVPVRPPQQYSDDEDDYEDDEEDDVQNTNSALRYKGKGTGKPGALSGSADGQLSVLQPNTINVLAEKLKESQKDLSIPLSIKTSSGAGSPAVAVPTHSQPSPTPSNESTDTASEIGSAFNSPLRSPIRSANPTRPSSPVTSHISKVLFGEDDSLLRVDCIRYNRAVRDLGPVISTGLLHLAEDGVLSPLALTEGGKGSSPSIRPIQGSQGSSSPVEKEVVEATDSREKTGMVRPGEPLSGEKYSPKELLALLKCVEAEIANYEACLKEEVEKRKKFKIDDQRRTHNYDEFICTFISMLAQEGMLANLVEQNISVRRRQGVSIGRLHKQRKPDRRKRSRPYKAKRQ
How it was run: as §1

EIF3F = EIF3F (UniProt O00303)
Sequence of EIF3F (O00303 whole entry): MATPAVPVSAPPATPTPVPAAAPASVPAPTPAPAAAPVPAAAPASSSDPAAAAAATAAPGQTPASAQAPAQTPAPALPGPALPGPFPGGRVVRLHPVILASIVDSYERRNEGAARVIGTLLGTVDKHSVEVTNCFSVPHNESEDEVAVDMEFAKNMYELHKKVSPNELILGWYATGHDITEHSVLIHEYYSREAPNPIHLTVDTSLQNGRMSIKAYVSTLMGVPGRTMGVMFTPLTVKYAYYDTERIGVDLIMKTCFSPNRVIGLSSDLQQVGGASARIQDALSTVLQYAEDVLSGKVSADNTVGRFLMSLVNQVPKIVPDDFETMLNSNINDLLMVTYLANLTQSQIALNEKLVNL
How it was run: as §1

EIF3H = EIF3H (UniProt O15372)
Sequence of EIF3H (O15372 whole entry): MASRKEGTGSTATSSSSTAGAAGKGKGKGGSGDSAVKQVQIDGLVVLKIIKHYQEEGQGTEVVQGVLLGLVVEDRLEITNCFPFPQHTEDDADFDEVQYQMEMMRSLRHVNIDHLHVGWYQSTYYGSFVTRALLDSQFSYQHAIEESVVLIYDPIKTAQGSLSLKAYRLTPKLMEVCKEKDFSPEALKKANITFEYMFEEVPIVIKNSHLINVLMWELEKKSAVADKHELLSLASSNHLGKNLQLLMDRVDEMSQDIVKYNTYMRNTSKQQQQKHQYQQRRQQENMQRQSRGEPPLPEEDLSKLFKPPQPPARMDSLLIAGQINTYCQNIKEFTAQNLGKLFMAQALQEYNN
How it was run: as §1

FAM105A = biological target: T3, FAM105A (UniProt Q9NUU6)
T3 sequence (whole entry): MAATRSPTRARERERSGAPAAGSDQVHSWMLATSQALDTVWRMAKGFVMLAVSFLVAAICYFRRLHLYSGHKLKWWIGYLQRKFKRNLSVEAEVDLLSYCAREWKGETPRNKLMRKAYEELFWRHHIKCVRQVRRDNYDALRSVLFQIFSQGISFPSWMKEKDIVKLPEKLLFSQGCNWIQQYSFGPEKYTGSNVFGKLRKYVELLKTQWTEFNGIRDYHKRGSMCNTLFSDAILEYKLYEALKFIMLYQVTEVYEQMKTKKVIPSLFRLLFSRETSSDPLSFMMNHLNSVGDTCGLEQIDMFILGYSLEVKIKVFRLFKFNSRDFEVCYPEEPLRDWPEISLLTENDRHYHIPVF
How it was run: as §1

OTUB1 = OTUB1 (UniProt Q96FW1)
Sequence of OTUB1 (Q96FW1 whole entry): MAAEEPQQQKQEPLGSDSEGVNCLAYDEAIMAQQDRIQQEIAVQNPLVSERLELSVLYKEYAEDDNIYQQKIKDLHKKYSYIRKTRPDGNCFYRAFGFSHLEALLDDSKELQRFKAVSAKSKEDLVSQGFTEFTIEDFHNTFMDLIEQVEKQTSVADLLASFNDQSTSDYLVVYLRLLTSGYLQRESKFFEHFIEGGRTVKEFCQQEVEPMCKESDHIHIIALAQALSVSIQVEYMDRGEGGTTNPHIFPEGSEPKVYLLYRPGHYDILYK
How it was run: as §1

OTUD4 = biological target: T4, OTUD4 (UniProt Q01804)
T4 sequence (whole entry): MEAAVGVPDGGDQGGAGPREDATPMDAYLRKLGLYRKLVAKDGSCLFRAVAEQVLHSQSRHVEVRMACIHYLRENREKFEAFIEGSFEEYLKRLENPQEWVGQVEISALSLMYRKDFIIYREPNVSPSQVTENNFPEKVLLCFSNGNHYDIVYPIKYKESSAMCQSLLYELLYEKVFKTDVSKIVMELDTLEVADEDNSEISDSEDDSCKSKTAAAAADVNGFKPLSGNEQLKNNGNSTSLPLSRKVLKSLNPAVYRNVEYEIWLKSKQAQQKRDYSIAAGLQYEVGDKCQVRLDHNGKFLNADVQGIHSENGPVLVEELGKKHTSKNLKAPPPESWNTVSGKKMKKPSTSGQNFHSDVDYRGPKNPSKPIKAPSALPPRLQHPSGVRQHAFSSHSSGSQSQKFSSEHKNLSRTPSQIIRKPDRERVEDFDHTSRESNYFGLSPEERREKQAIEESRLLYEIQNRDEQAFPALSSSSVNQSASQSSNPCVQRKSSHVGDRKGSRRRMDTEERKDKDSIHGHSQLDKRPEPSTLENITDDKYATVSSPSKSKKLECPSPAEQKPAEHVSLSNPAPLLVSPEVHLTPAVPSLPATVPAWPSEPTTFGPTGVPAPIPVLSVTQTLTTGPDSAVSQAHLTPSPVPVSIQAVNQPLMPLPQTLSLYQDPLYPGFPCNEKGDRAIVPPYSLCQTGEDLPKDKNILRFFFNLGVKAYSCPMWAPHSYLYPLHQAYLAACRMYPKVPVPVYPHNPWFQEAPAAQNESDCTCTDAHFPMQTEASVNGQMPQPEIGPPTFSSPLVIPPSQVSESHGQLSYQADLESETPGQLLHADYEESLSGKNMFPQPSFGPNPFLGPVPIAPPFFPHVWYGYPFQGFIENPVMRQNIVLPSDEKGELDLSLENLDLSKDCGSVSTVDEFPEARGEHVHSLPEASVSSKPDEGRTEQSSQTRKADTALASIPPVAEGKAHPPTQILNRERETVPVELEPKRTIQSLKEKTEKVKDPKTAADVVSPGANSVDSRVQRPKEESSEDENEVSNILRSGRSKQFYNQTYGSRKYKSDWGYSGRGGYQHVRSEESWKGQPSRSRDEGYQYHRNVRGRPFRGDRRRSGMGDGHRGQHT
How it was run: as §1

OTUD5 = biological target: T5, OTUD5 (UniProt Q96G74)
T5 sequence (whole entry): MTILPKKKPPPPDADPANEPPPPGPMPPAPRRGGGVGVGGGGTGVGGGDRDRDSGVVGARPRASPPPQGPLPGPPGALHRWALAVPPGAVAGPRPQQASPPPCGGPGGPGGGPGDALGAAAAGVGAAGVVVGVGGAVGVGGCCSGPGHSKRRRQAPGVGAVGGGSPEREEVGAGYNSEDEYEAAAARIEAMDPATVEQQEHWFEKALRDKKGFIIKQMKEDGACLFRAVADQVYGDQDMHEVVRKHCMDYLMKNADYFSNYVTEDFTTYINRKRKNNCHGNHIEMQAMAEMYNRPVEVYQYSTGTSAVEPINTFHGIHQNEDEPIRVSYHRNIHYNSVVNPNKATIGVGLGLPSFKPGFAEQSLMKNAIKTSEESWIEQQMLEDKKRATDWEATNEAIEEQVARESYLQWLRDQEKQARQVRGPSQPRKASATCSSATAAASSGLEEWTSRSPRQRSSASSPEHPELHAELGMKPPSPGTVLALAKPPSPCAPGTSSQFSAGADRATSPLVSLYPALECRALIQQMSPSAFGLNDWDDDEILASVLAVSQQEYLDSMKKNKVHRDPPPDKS
How it was run: as §1

Measured: log2 ratio of Biotin-Ahx-Ub-VS probe labelling

C[C@H]1CN(C(=O)CCl)CCN1C(=O)c1cnn(C)c1.Cl
inactive: ALG13 0.134 | ATXN3 -0.631 | BAP1 -0.356 | EIF3F 0.132 | EIF3H 0.0411 | FAM105A 0.375 | OTUB1 -0.204 | OTUD4 -0.236 | OTUD5 -0.326
